Screening data from PubChem BioAssay.
aSyn UTR inh – MLPCN primary screen, SNCA 5' untranslated region; alpha-synuclein 5'UTR reporter, inhibitor activity; inhibition, % (tested at 7.5 µM); 0.82% of 300,000 active; AID 1813, 2009; in the data active means inhibition above about 60%;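 further: H4 neuroglioblastoma cells stably carrying SNCA 5'UTR luciferase fusion; 0% = DMSO wells and 100% = positive control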
IEC-6 tox – cytotoxicity in IEC-6 intestinal epithelial cells, primary screen, cytotoxicity control for KLF5 inhibitor project, cell-based, luminescence; IEC-6 cytotoxicity, luminescence viability; inhibition, % at 5 µM; 0.78% of 290,000 active; AID 1825, 2009; in the data active means inhibition above about 22%;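 further: 0% = plate median of test compound wells and 100% = cytotoxic reference compound wells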
BaF3 tox – parental Ba/F3 cell viability inhibition, counter-screen for JAK2V617F inhibitor project, murine pro-B, CellTiter-Glo luminescence | CellTiter-Glo ATP luminescence | AID 1486, 2009 | 1.1% of 220,000 active | inhibition, % at 5.6 µM;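 active means inhibition above a per-campaign cutoff, the mean inhibition of all tested compounds plus 3 SD, cut at about 27% in these data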;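 further: 0% = DMSO wells and 100% = JAK Inhibitor I control wells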
KLF5 inh – KLF5 expression inhibitors, primary screen, DLD-1 cells, luminescence; AID 1700, 2009; 0.23% of 290,000 active; inhibition, % at 5 µM; DLD-1 KLF5 promoter-luciferase reporter;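 active means inhibition above a per-plate limit of that plate's mean compound inhibition plus 3 SD, cut at about 60% in these data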;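 further: 0% = DMSO wells and 100% = LY294002 at 200 µM; higher means less KLF5 promoter-driven luciferase light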
APP transl inh – inhibitors of APP translation via 5'UTR reporter, primary screen, APP 5'UTR luciferase, SH-SY5Y cells; SH-SY5Y APP 5'UTR-luciferase reporter, luminescence; inhibition, % at 2 µM; 0.82% of 190,000 active; AID 1285, 2008;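 active means inhibition above a set limit, derived from the sample mean plus 3 SD, cut at about 45% in these data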
Ba/F3 V617F tox – reduced viability of JAK2V617F-dependent Ba/F3 cells, primary screen, JAK2V617F inhibitor project, cell-based, Ba/F3 EpoR-JAK2V617F, luminescence; 1.1% of 220,000 active; AID 1446, 2008; inhibition, % at 5.6 µM; ATP luminescence;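 active means inhibition above the campaign mean plus 3 SD over all tested compounds, cut at about 24% in these data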;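 further: cytokine-independent growth of Ba/F3 cells driven by EpoR plus mutant JAK2; 0% = DMSO-treated cells and 100% = JAK inhibitor I control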
* = called active by the depositor; . = no result given. Only some compounds are listed: those with a hit (about 2.2% of all), similar ones and a draw of the others.

SMILES	aSyn UTR inh	IEC-6 tox	BaF3 tox	KLF5 inh	APP transl inh	Ba/F3 V617F tox
COC(=O)c1c(NC(=O)C(C)C)sc(C(=O)N2CCOCC2)c1C	-3.6	1.0	.	6.2	.	.
CCCCCCCCCC(=O)N/N=C(\C)c1cccnc1	-18.8	-0.1	-0.6	-6.2	2.1	-3.1
COC(=O)c1c(C)[nH]c(C(=O)N2CCN(c3ccc(OC)cc3)CC2)c1C	-43.4	-0.7	9.0	-33.8	7.3	1.1
Cc1nn(CC(=O)NCCCN2CCC(N3CCCCC3)CC2)c(=O)c2cc(-c3ccccc3)nn12	-32.2	0.2	.	-25.8	.	.
Cc1nn(CCO)c2ncc(C(=O)c3cc(F)ccc3O)cc12	9.3	6.9	.	10.2	.	.
CC1=C(C(=O)OCCNC(=O)c2ccccc2O)C(c2ccccc2[N+](=O)[O-])C(C(=O)OCC2CCCO2)=C(C)N1 (stereo not given)	43.0	0.4	11.0	-29.5	6.4	3.3
Cc1onc(-c2ccccc2Cl)c1C(=O)OCN1C(=O)c2ccccc2C1=O	3.2	6.1	95.2*	-30.5	-1.1	4.2
CCc1ccc(-c2nc(C(N)=O)c3[nH]c(=O)n(-c4ccccc4OC)c3n2)cc1	81.5*	-0.7	10.1	-25.7	94.6*	1.8
COc1ccc(/C=C2\SC(=S)N(CCC(=O)NC3C=CS(=O)(=O)C3)C2=O)cc1 (stereo not given)	66.4*	1.3	.	-35.9	.	.
FC(F)Oc1ccc(-n2cc(-c3ccc(Cl)cc3)[n+]3c2CCCCC3)cc1	-10.5	2.3	62.3*	16.4	.	53.7*
Cc1ccsc1C(=O)N1CCN(c2ncc(C(F)(F)F)cc2Cl)CC1	4.6	11.9	.	-14.9	.	.
Cc1ccc(Nc2cc(C)nn2-c2nc(C)cc(C)n2)cc1	29.5	30.1*	6.0	23.6	6.1	2.5
Oc1ccc(N=Nc2ccc3c(c2)OCCO3)c(O)c1	62.1*	1.0	-0.1	-21.9	.	1.0
COc1ccc(-n2ncc(N(C)n3cccc3)c(Cl)c2=O)cc1	.	-1.9	2.4	-158.4	-133.1	0.6
Cc1cccc(C(=O)Nc2cccc3cccnc23)c1	-56.3	8.3	.	-93.8	.	.
Cn1cc(Br)c(C(=O)N/N=C/c2cc3ccccc3nc2Cl)n1	.	5.1	.	-57.4	.	.
COc1cc(C(=O)O/N=C2\C=CC(=O)C(C)=C2)cc(OC)c1OC	-31.7	-1.9	32.0*	-17.3	-0.4	49.4*
COc1ccc(-c2cn(-c3ccc(SC(F)F)cc3)c3[n+]2CCC3)cc1OC	0.7	-2.7	2.8	-20.8	7.7	-3.5
COC(=O)c1ccc(Cn2c(O)c(N=NC(N)=S)c3ccccc32)o1	17.0	0.8	5.4	-28.9	.	4.2
S=C(NC1CCCCC1)N1CCN(c2ccccn2)CC1	2.2	7.5	2.4	-15.1	-11.3	0.4
CC(=O)C1=NN(c2ccccc2)C(c2ccc3c(c2)OCO3)N1c1ccccc1 (stereo not given)	-11.1	-0.6	45.5*	-43.2	-25.8	20.8
CC(=O)OC1CSC2c3ccccc3C(=O)N2Cc2sccc21 (stereo not given)	-1.5	6.3	1.4	15.7	-14.5	1.6
COc1ccc(/C=C2\SC(=S)N(CCCC(=O)NNC(=O)c3ccccc3O)C2=O)cc1	74.8*	1.6	3.4	-28.4	65.0*	-3.1
CC(C)c1ccc(/C=C2\SC(=S)N(CCC(=O)NCCCn3ccnc3)C2=O)cc1	98.4*	-4.5	.	16.3	.	.
COc1cc(-n2c(C)nc3cc(C(=O)N4CCOCC4)ccc32)cc(OC)c1OC	6.9	0.2	91.1*	-24.6	3.0	-1.6
SMILES	aSyn UTR inh	IEC-6 tox	BaF3 tox	KLF5 inh	APP transl inh	Ba/F3 V617F tox
CCCCCCCCC(=O)NNC(=O)c1c(O)c2ccccc2n(CCC)c1=O	8.6	-3.9	8.0	-23.4	-5.6	0.9
CC(=O)Nc1cccc(OCC(=O)NC(C)C(C)C)c1 (stereo not given)	8.5	3.1	1.1	-3.0	68.9*	-0.8
O=C(NCC(c1ccco1)N1CCCC1)c1ccccc1Sc1ccc(C(F)(F)F)cc1[N+](=O)[O-] (stereo not given)	22.2	.	.	.	.	.
CCOc1ccc(C(=O)NCC(=O)OCC(=O)N2CCCC2)cc1	-13.2	-1.4	4.1	8.7	-8.2	-0.5
N#CC(C#N)=C1C=CC=CN1/C(=C\c1ccccc1)C(=O)c1cccs1	-9.4	2.7	-2.1	-16.0	-6.2	-4.5
O=C(Nc1cccc(Cl)c1)Nc1cccc(C(=O)O)c1	54.6	-6.3	-1.7	6.0	.	-0.2
COc1ccc(Nc2cc(C)nc3ncnn23)c(OC)c1	1.3	1.5	-1.6	-1.9	-3.6	-4.1
Nc1ccc(OC(=O)Nc2ccc(O)cc2)cc1	91.4*	5.5	2.6	7.8	.	0.0
CCOc1ccc(NC(C(=O)Nc2cccc(C(C)=O)c2)c2ccccc2)cc1 (stereo not given)	0.0	6.3	53.7*	10.9	4.6	50.7*
COc1cccc(NC(=O)c2sc3nc(N4CCOCC4)c4c(c3c2N)CCCC4)c1	-42.0	-4.1	.	-138.1	.	.
Cc1ccc(-c2nn(CCC(=O)O)cc2/C=C\C(=O)c2ccc(Br)cc2)cc1	-42.2	-2.3	2.5	-0.9	5.3	-2.5
CCN1/C(=C/c2ccc3cc(C)ccc3[n+]2C)Sc2ccc3sccc3c21	.	15.8	62.4*	-12.4	19.7	77.9*
Cc1ccc(CNC(=O)c2ccc(CNS(=O)(=O)c3ccc4c(c3)C(C)(C)C(=O)N4C)cc2)o1	17.0	10.4	.	-20.4	.	.
CCOc1ccc2nc(NC3=NCN(CC4CCCO4)CN3)nc(C)c2c1 (stereo not given)	.	-1.1	10.9	-4.3	5.5	3.3
COc1ccc2nc(Nc3nc(CSc4nc5ccccc5[nH]4)cc(=O)[nH]3)nc(C)c2c1	102.6*	2.9	9.2	6.7	8.3	1.6
Cc1cc(NC(=S)NC(=O)c2ccccc2)ccc1-c1cc2ccccc2oc1=O	32.4	2.9	5.6	-18.6	68.6*	0.2
CCCCn1c(/C=N/Nc2nc3ccccc3[nH]2)nc2ccccc21	-432.6	3.8	2.8	-4.1	87.5*	0.7
CCN(CC)c1ccc2c(-c3ccc(S(=O)(=O)O)cc3S(=O)(=O)[O-])c3ccc(=[N+](CC)CC)cc-3oc2c1	80.2*	9.0	.	-13.6	.	.
CC(C)(C)NC(=O)C(OC(=O)Cn1nnc(-c2ccc(F)cc2)n1)c1ccncc1 (stereo not given)	15.3	-1.5	92.6*	-36.8	-21.5	0.8
Cc1ccc(/S(C)=N/S(=O)(=O)c2ccc(C)cc2)cc1 (stereo not given)	11.7	-7.6	6.5	-32.9	-3.0	1.6
COCCN1C(=O)N[C@@H](c2ccccc2)[C@H](C(=O)OC)[C@H]1C	-1.4	.	.	.	.	.
C#CCn1cc(/C=N/Nc2nc3ccccc3[nH]2)c2ccccc21	-383.3	30.8*	4.2	-37.3	-3.6	3.2
COc1ccccc1NC(=O)C(CC=C(Cl)Cl)C(C)=O (stereo not given)	0.4	4.1	39.1*	2.1	4.6	-6.8
COc1ccc(NCc2ccc([N+](=O)[O-])s2)cc1	-50.1	-7.1	4.5	-29.8	49.0*	-2.0
